Measured values published in PubChem BioAssay (EPA / NIEHS).
Active and inactive are the calls of the source. Rule for the calls: active = hit-call score of the fitted dose curve at least 0.9, where 1 is the maximum; inactive = score below 0.9.

Experiments:
[1] = APR_HepG2_StressKinase_1hr: Apredica 1-hour HepG2 Assay for Stress Kinase (AID 2282906); settings: HepG2 stress kinase (phospho-c-Jun) imaging, actives raise or lower the signal
How it was run: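 HepG2 cells dosed 0.39-200 uM (0.5% DMSO) for 1 h, then formaldehyde-fixed. Stress kinase read by phospho-c-Jun immunofluorescence using high-content imaging; bidirectional fit vs DMSO.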

[2] = APR_HepG2_NuclearSize_24hr: Apredica 24-hour HepG2 Assay for Nuclear Size (AID 2282907); settings: high-content imaging, actives raise or lower the signal
How it was run: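 HepG2 cells exposed 24 h to compounds at 0.39–200 uM (0.5% DMSO), fixed, Hoechst 33342 stained and imaged at 20x; nuclear diameter measured by automated image analysis, fitted bidirectionally against DMSO controls.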

[3] = APR_HepG2_CellLoss_24hr: Apredica 24-hour HepG2 Assay for Cell Loss (AID 2282908); settings: high-content imaging;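 for AC50: fit in both directions so a hit may be cell loss or gain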
How it was run: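 HepG2 cells exposed 24 hr to 0.39–200 uM compound in duplicate at 0.5% v/v final DMSO. Cells fixed in 3.7% formaldehyde and Hoechst 33342-stained. Cell number came from nuclear imaging at 20x. Bidirectional fit versus DMSO.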

[4] = APR_HepG2_MicrotubuleCSK_24hr: Apredica 24-hour HepG2 Assay for Microtubule CSK Stabilty (AID 2282909); settings: HepG2 microtubule cytoskeleton imaging, actives raise or lower the signal
How it was run: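 HepG2 cells were treated 24 hr with compound at 0.39–200 uM in duplicate (0.5% DMSO final), then fixed and permeabilized. Alpha-tubulin immunofluorescence was imaged by high-content microscopy, with bidirectional fitting against DMSO and taxol as positive control.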

[5] = APR_HepG2_MitoticArrest_24hr: Apredica 24-hour HepG2 Assay for Mitotic Arrest (AID 2282910); settings: high-content imaging, actives raise or lower the signal
How it was run: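 Compounds are dosed onto HepG2 cells across ten concentrations up to 200 uM for 24 hr. Cells are then fixed in 3.7% formaldehyde, permeabilised, and labelled for phospho-histone H3 and nuclei; images are scored by cell cycle analysis and fitted bidirectionally relative to DMSO.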

[6] = APR_HepG2_MitoMembPot_24hr: Apredica 24-hour HepG2 Assay for Mitochondrial Membrane Potential (AID 2282911); settings: imaging, actives raise or lower the signal
How it was run: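 HepG2 human liver cells were exposed 24 hr to compounds at 0.39–200 uM (final DMSO 0.5% v/v) in duplicate. MitoTracker Red CMXRos (250 nM, 30 min) was loaded before formaldehyde fixation; fluorescence was imaged by ArrayScan HCS and fitted bidirectionally versus DMSO.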

[7] = APR_HepG2_MitoMass_24hr: Apredica 24-hour HepG2 Assay for Mitochondrial Mass (AID 2282912); settings: high-content imaging, actives raise or lower the signal
How it was run: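 HepG2 cells exposed 24 hr to 0.39–200 uM compound, 0.5% v/v DMSO, in duplicate. Stained before fixation with 250 nM MitoTracker Red CMXRos for 30 min, then imaged at 20x with Hoechst nuclei. Fitted in both directions against DMSO.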

[8] = APR_HepG2_p53Act_24hr: Apredica 24-hour HepG2 Assay for p53 Activation (AID 2282913); settings: high-content imaging, actives raise or lower the signal;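 note: p53 protein immunofluorescence averaged per cell in HepG2 with Hoechst nuclei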
How it was run: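 HepG2 cells exposed 24 hr to compounds at 0.39–200 uM (10 concentrations, duplicate), final DMSO 0.5% v/v. After formaldehyde fixation and Triton permeabilization, p53 was immunolabeled (sheep anti-p53, Cy5 secondary) with Hoechst 33342 nuclear counterstain, then imaged by high-content fluorescence microscopy.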

[9] = APR_HepG2_CellCycleArrest_72hr: Apredica 72-hour HepG2 Assay for Cell Cycle Arrest (AID 2282914); settings: high-content imaging, actives raise or lower the signal
How it was run: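 HepG2 cells were exposed to compounds at 0.39–200 uM (0.5% v/v DMSO final, duplicates) for 72 hr, fixed in 3.7% formaldehyde, permeabilized and stained with Hoechst 33342. Nuclear DNA content was quantified by high-content imaging; gain or loss of signal was fitted bidirectionally against DMSO.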

[10] = APR_HepG2_CellLoss_72hr: Apredica 72-hour HepG2 Assay for Cell Loss (AID 2282915); settings: high-content imaging
How it was run: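 Cell number comes from Hoechst 33342-labelled nuclei, imaged at 20x after 3.7% formaldehyde fixation. Dosing was 0.39–200 uM, ten concentrations in duplicate, 0.5% DMSO final, for 72 h. Bidirectional fit relative to DMSO baseline.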

Compound	outcome [1]	outcome [2]	outcome [3]	outcome [4]	outcome [5]	outcome [6]	outcome [7]	outcome [8]	outcome [9]	outcome [10]	AC50 [1]	AC50 [3]	AC50 [4]	AC50 [5]	AC50 [7]	AC50 [10]	AC50 [9]	AC50 [6]
CSc1nc(NC(C)C)nc(NC(C)C)n1	inactive	inactive	inactive	inactive	inactive	inactive	inactive	inactive	inactive	inactive	–	–	–	–	–	–	–	–
CC[C@H](C)[C@H]1O[C@]2(C=C[C@@H]1C)C[C@@H]1C[C@@H](C/C=C(\C)[C@@H](O[C@H]3C[C@H](OC)[C@@H](O[C@H]4C[C@H](OC)[C@@H](NC)[C@H](C)O4)[C@H](C)O3)[C@@H](C)/C=C/C=C3\CO[C@@H]4[C@H](O)C(C)=C[C@@H](C(=O)O1)[C@]34O)O2	–	inactive	–	–	–	inactive	–	inactive	inactive	inactive	17.6 µM (active)	2.55 µM (active)	12.6 µM (active)	12.7 µM (active)	8.64 µM (active)	–	–	–
CCOC(=O)COc1cc(-c2nn(C)c(OC(F)F)c2Cl)c(F)cc1Cl	inactive	inactive	inactive	inactive	inactive	inactive	inactive	inactive	inactive	inactive	–	–	–	–	–	–	–	–
CN(C)[C@@H]1C(=O)C(C(N)=O)=C(O)[C@@]2(O)C(=O)C3=C(O)c4c(O)cccc4[C@@](C)(O)[C@H]3[C@H](O)[C@@H]12	inactive	inactive	inactive	inactive	inactive	inactive	inactive	–	inactive	inactive	–	–	–	–	–	–	–	–
CN(C)C(=O)Nc1cccc(C(F)(F)F)c1	inactive	inactive	inactive	inactive	inactive	inactive	inactive	inactive	inactive	inactive	–	–	–	–	–	–	–	–
CC(C)=CC1C(C(=O)OCN2C(=O)C3=C(CCCC3)C2=O)C1(C)C (stereo not given)	inactive	inactive	–	–	inactive	inactive	inactive	inactive	inactive	–	–	109 µM (active)	105 µM (active)	–	–	100 µM (active)	–	–
Cc1cc(C2CC2)nc(Nc2ccccc2)n1	inactive	inactive	–	–	inactive	inactive	inactive	inactive	inactive	–	–	60.5 µM (active)	98.6 µM (active)	–	–	75.7 µM (active)	–	–
CSc1nnc(C(C)(C)C)c(=O)n1N	–	inactive	inactive	inactive	inactive	inactive	inactive	inactive	inactive	inactive	–	–	–	–	–	–	–	–
CC1(C(=O)Nc2ccc(O)c(Cl)c2Cl)CCCCC1	inactive	inactive	inactive	–	inactive	inactive	inactive	inactive	inactive	–	–	–	94 µM (active)	–	–	71.2 µM (active)	–	–
C#CCC1=C(C)C(OC(=O)C2C(C=C(C)C)C2(C)C)CC1=O (stereo not given)	inactive	inactive	–	inactive	inactive	inactive	inactive	inactive	–	inactive	–	89.4 µM (active)	–	–	–	–	104 µM (active)	–
CN(C)NC(=O)CCC(=O)O	inactive	inactive	inactive	inactive	inactive	inactive	inactive	inactive	inactive	inactive	–	–	–	–	–	–	–	–
COc1ccc(C(=CC(=O)N2CCOCC2)c2ccc(Cl)cc2)cc1OC	inactive	inactive	inactive	inactive	inactive	–	inactive	inactive	inactive	–	–	–	–	–	–	31.1 µM (active)	–	8.19 µM (active)
CCOC(=O)CC(SP(=O)(OC)OC)C(=O)OCC (stereo not given)	–	inactive	inactive	inactive	inactive	inactive	inactive	inactive	inactive	inactive	–	–	–	–	–	–	–	–
FC(F)C(F)(F)OCC(Cn1cncn1)c1ccc(Cl)cc1Cl (stereo not given)	–	inactive	–	–	inactive	inactive	inactive	inactive	–	–	–	48.7 µM (active)	103 µM (active)	–	–	99.9 µM (active)	75.8 µM (active)	–
COc1cccc(C(=O)NN(C(=O)c2cc(C)cc(C)c2)C(C)(C)C)c1C	inactive	inactive	inactive	inactive	inactive	inactive	inactive	inactive	inactive	inactive	–	–	–	–	–	–	–	–
C[Si](Cn1cncn1)(c1ccc(F)cc1)c1ccc(F)cc1	inactive	inactive	inactive	inactive	inactive	inactive	inactive	inactive	inactive	–	–	–	–	–	–	57.8 µM (active)	–	–
CCOP(=S)(OCC)Oc1ccc([N+](=O)[O-])cc1	inactive	inactive	inactive	inactive	inactive	inactive	inactive	inactive	inactive	inactive	–	–	–	–	–	–	–	–
COP(=O)(NC(C)=O)SC (stereo not given)	inactive	inactive	inactive	inactive	inactive	inactive	inactive	inactive	inactive	inactive	–	–	–	–	–	–	–	–
CC1=NNC(=O)N(/N=C/c2cccnc2)C1	inactive	inactive	inactive	inactive	inactive	inactive	inactive	inactive	inactive	inactive	–	–	–	–	–	–	–	–
CCCOCC(=Nc1ccc(Cl)cc1C(F)(F)F)n1ccnc1	inactive	inactive	inactive	inactive	inactive	inactive	inactive	inactive	inactive	–	–	–	–	–	–	100 µM (active)	–	–

Compound	outcome [1]	outcome [2]	outcome [3]	outcome [4]	outcome [5]	outcome [6]	outcome [7]	outcome [8]	outcome [9]	outcome [10]	AC50 [1]	AC50 [3]	AC50 [4]	AC50 [5]	AC50 [7]	AC50 [10]	AC50 [9]	AC50 [6]
COP(=O)(OC)C(O)C(Cl)(Cl)Cl (stereo not given)	inactive	inactive	–	–	–	inactive	inactive	inactive	–	–	–	76.8 µM (active)	97.7 µM (active)	103 µM (active)	–	100 µM (active)	184 µM (active)	–
CC(Oc1cccc(Cl)c1)C(=O)O (stereo not given)	inactive	inactive	inactive	inactive	inactive	inactive	inactive	inactive	inactive	inactive	–	–	–	–	–	–	–	–
CC(COc1ccc(Oc2ccccc2)cc1)Oc1ccccn1 (stereo not given)	–	inactive	inactive	inactive	inactive	–	inactive	inactive	–	–	–	–	–	–	–	49.2 µM (active)	87 µM (active)	65.7 µM (active)
CCCOc1nn(C(=O)NS(=O)(=O)c2ccccc2C(=O)OC)c(=O)n1C	inactive	inactive	inactive	inactive	inactive	inactive	inactive	inactive	inactive	inactive	–	–	–	–	–	–	–	–
O=[N+]([O-])c1cc(C(F)(F)F)c(Cl)c([N+](=O)[O-])c1Nc1ncc(C(F)(F)F)cc1Cl	–	inactive	–	–	inactive	inactive	inactive	–	–	–	9.87 µM (active)	49.5 µM (active)	1.14 µM (active)	–	–	1.33 µM (active)	0.676 µM (active)	–
CCC(=NOC/C=C/Cl)C1=C(O)CC(C2CCOCC2)CC1=O (stereo not given)	inactive	inactive	inactive	inactive	inactive	inactive	inactive	inactive	inactive	inactive	–	–	–	–	–	–	–	–
CNc1cnn(-c2cccc(C(F)(F)F)c2)c(=O)c1Cl	inactive	inactive	inactive	inactive	inactive	inactive	inactive	inactive	inactive	inactive	–	–	–	–	–	–	–	–
CCOP(=S)(OCC)Oc1cc(C)nc(C(C)C)n1	inactive	inactive	inactive	inactive	inactive	inactive	inactive	inactive	inactive	inactive	–	–	–	–	–	–	–	–
CCOP(=S)(Oc1cnc(C(C)(C)C)nc1)OC(C)C (stereo not given)	inactive	inactive	inactive	inactive	inactive	inactive	inactive	inactive	–	–	–	–	–	–	–	82.7 µM (active)	113 µM (active)	–
CCOP(=S)(OCC)SCCSCC	inactive	inactive	inactive	inactive	inactive	inactive	inactive	inactive	inactive	inactive	–	–	–	–	–	–	–	–
CSC1=N[C@@](C)(c2ccccc2)C(=O)N1Nc1ccccc1	inactive	inactive	inactive	–	inactive	inactive	inactive	inactive	inactive	–	–	–	43.3 µM (active)	–	–	12.2 µM (active)	–	–
CCOP(=S)(OCC)OC(Cl)C(Cl)(Cl)Cl (stereo not given)	inactive	inactive	–	inactive	inactive	–	inactive	inactive	–	–	–	97.5 µM (active)	–	–	–	144 µM (active)	165 µM (active)	151 µM (active)
CCCCN(CC)c1c([N+](=O)[O-])cc(C(F)(F)F)cc1[N+](=O)[O-]	inactive	inactive	inactive	inactive	inactive	–	inactive	inactive	–	–	–	–	–	–	–	84.6 µM (active)	108 µM (active)	71.9 µM (active)
CC(=NC#N)N(C)Cc1ccc(Cl)nc1	inactive	inactive	inactive	inactive	inactive	inactive	inactive	inactive	inactive	inactive	–	–	–	–	–	–	–	–
CC(C)N(C(=O)SCC(Cl)=C(Cl)Cl)C(C)C	inactive	inactive	–	inactive	inactive	inactive	inactive	inactive	inactive	–	–	113 µM (active)	–	–	–	110 µM (active)	–	–
CCCCOC(=O)[C@@H](C)Oc1ccc(Oc2ccc(C#N)cc2F)cc1	–	inactive	inactive	inactive	inactive	inactive	inactive	inactive	inactive	–	–	–	–	–	–	99.2 µM (active)	–	–
Cc1nn(-c2cc(NS(C)(=O)=O)c(Cl)cc2Cl)c(=O)n1C(F)F	–	inactive	inactive	inactive	inactive	inactive	inactive	inactive	inactive	inactive	–	–	–	–	–	–	–	–
CCC(CC)Nc1c([N+](=O)[O-])cc(C)c(C)c1[N+](=O)[O-]	–	inactive	inactive	inactive	inactive	–	inactive	inactive	inactive	–	–	–	–	–	–	108 µM (active)	–	84.3 µM (active)
COc1cc(OC)nc(Sc2cccc(Cl)c2C(=O)O)n1	–	inactive	inactive	inactive	inactive	inactive	inactive	inactive	inactive	inactive	–	–	–	–	–	–	–	–
